Experimental data reported in PubChem BioAssay AID652126 (The Scripps Research Institute Molecular Screening Center, 2013).
In all, about 370,000 compounds went through this assay and about 3,700 (1%) were called active.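 Rule for the calls: active = activation above the mean over all tested compounds plus 3 SD (cut at about 0.9% in these data); inactive = the rest.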 The entries come from a sample that favours actives as a whole.

Tested on: Nuclear hormone receptor DAF-12 (Strongyloides stercoralis)
Experiment: S. stercoralis DAF-12 nuclear receptor activators, primary screen, cell-based, luminescence, HEK293, GRIP1 co-expression, lit1-tk-luc (AID 652126);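 note: 0% = DMSO-only wells and 100% = 3 µM delta7-dafachronic acid wells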
Conditions: HEK293 ssDAF-12/GRIP1 lit1-tk-luc reporter, at 6.8 µM, stronger effect = higher value

SMILES | activation
c1cncc(CNCCc2c[nH]c3ccccc23)c1 | -0.72% (inactive)
CN(C)S(=O)(=O)c1cc(C(=O)N2CCC(C(=O)O)(c3ccccc3)CC2)ccc1Cl | -1.1% (inactive)
CCOP(=S)(OCC)C(O)CCCCCn1c(=O)c(F)cn(C2CCCO2)c1=O (stereo not given) | 1.73% (active)
CCNc1nc2[nH]c(=O)c3c(c2s1)OC(N)=C(C#N)C3c1cccs1 (stereo not given) | -0.98% (inactive)
N#CC1=C(N)Oc2c(c(=O)oc3ccccc23)C1c1ccccc1OC(=O)c1cccs1 (stereo not given) | 1.09% (active)
COc1ccc(CNCCc2ccc3c(c2)OCO3)c(OC)c1OC | -0.57% (inactive)
COc1c(O)ccc2c1-c1c3c(cc4c1C(C2)N(C)CC4)OCO3 (stereo not given) | -0.77% (inactive)
C[C@]12CCC3C(CC[C@H]4[C@H](O)[C@H](O)CC[C@]34C)C1CC[C@@H]2O (stereo not given in full) | -0.82% (inactive)
Cc1cc(C)c2c(c1)NP(=S)(c1ccccc1)N2 (stereo not given) | -0.09% (inactive)
Cc1ccccc1CCC[C@@H](CC1CCCCC1)CN(C)C(=O)Oc1ccccc1 | -1.05% (inactive)
COc1ccc2c(c1)NP(=S)(c1ccccc1)N2 (stereo not given) | 1.75% (active)
O=c1c2ccccc2nc(/C=C/c2ccc(F)cc2)n1-c1ccccc1O | -0.65% (inactive)
Clc1ccc2nc3c(c(-c4ccccc4)c2c1)CNCC3 | -0.92% (inactive)
Cc1ccc(OC(=O)N(C)C[C@@H]2OCc3cnnn3CCCC(=O)N([C@H](C)CO)C[C@@H]2C)cc1 | -0.97% (inactive)
COc1ccc(CNCCc2c[nH]c3ccccc23)cc1OC | 1.6% (active)
COP(=O)(Sc1ccccc1)C(Cc1ccccc1)NC(=O)OCc1ccccc1 (stereo not given) | -1.15% (inactive)
COc1ccc(C2C=C(C)Oc3c2c(=O)oc2ccccc32)cc1OC (stereo not given) | -0.69% (inactive)
CN(C)c1nc(N(C)C)nc(N(C#N)CCCl)n1 | -1.19% (inactive)
O=C(CSC1c2ccccc2-c2ccccc21)N/N=C/c1ccccc1 | -0.76% (inactive)
CO[C@H]([C@H](C)/C=C/N(C)C=O)[C@@H](C)C(=O)CC[C@H](C)[C@H](O)[C@H](C)[C@H]1OC(=O)/C=C/C(C)=C/[C@H](O)[C@H](OC)C[C@@H]2C=CC[C@@H](C[C@H](OC)[C@@]3(CO3)[C@@H](OC)C[C@@H](OC)[C@@H]1C)O2 | -0.84% (inactive)
